Test results from PubChem BioAssay.
A number with no mark means an inactive call. For some of these results: Measured potencies and affinities stand elsewhere. Activity calls are given as the source filed them. Unless noted, the rule behind the calls is not given here.

Assays:
[1] = antimalarial activity against Dd2 strain (AID 2302;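 active = growth inhibition above 50% at the single 2 µM test dose, taken to imply half-maximal potency below 2 µM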;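 note: 0% = DMSO untreated growth and 100% = chloroquine plus artemisinin killed control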); conditions: P. falciparum Dd2 in RBCs, LDH growth readout, 72 h; at 2 µM; active compounds read high
[2] = HepG2 cytotoxicity, primary screen, cytotoxicity control for P. falciparum antimalarial project, cell-based, ATP luminescence (AID 2303;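 active = inhibition above 50%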;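 note: 0% = DMSO wells and 100% = digitonin-killed cells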); conditions: HepG2 viability, 24-48 h, at 10 µM, active compounds read high
[3] = target: L-lactate dehydrogenase (Plasmodium falciparum (isolate CDC / Honduras)) (UniProt Q27743); test: PfLDH activity inhibition – cell lysate, 3D7 strain, counter-screen for P. falciparum growth inhibition project (AID 2304);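 note: 0% = vehicle and 100% = reference inhibitor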; conditions: P. falciparum 3D7 crude extract, LDH APAD/NBT absorbance; at 2 µM; active compounds read high
[4] = inhibition of 3D7 malaria parasite growth – strain 3D7 (AID 2306);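 note: 0% = DMSO wells and 100% = chloroquine plus artemisinin control wells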; conditions: P. falciparum 3D7 erythrocytic growth, LDH absorbance, 72 h; at 2 µM; active compounds read high
[5] = target: Calcium-dependent protein kinase 1 (Plasmodium falciparum (isolate 3D7)) (UniProt P62344); test: PfCDPK1 kinase inhibitors, biochemical, TCAMS library (AID 1159585; cut-off not given, nearly all actives have IC50 up to about 0.98 µM;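 note: inhibitors leave more ATP so luminescence rises with inhibition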); conditions: recombinant PfCDPK1, Kinase-Glo ATP depletion luminescence
[6] = target: Plasmodium falciparum protein kinase 6 (PK6, PF3D7_1337100) (UniProt Q8IDW1); test: PfPK6 kinase inhibitors, biochemical, TCAMS library (AID 1159586); conditions: recombinant PfPK6, Kinase-Glo ATP depletion luminescence
[7] = target: Protein kinase 7 (PK7), Plasmodium falciparum 3D7 (PF3D7_0213400) (UniProt Q7YTF7); test: inhibition of Plasmodium PK7 catalytic activity – biochemical, TCAMS antimalarial set, Kinase-Glo luminescence (AID 1159587); conditions: recombinant PfPK7, Kinase-Glo ATP depletion luminescence
[8] = target: Calcium-dependent protein kinase 4 (Plasmodium falciparum (isolate 3D7)) (UniProt Q8IBS5); test: PfCDPK4 kinase inhibitors, biochemical, TCAMS library (AID 1159588; cut-off not given, nearly all actives have IC50 up to about 0.91 µM); conditions: recombinant PfCDPK4, Kinase-Glo ATP depletion luminescence
Calcium-dependent protein kinase 4 (Plasmodium falciparum (isolate 3D7)), sequence (Q8IBS5 whole entry, looked up): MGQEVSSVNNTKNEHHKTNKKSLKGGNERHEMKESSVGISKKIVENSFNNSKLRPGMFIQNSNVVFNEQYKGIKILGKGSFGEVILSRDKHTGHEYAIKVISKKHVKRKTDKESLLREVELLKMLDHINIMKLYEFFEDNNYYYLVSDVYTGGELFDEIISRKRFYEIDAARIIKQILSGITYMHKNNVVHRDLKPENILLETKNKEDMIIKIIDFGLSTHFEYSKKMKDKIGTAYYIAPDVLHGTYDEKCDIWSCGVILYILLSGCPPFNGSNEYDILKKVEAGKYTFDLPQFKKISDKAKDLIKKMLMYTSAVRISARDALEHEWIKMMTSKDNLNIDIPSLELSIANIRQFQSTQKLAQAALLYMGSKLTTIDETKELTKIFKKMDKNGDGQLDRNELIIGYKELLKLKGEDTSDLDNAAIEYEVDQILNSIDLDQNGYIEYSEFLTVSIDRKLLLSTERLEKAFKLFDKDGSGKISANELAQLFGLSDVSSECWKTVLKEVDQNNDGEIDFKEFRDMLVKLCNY

Calcium-dependent protein kinase 1 (Plasmodium falciparum (isolate 3D7)), sequence (P62344 whole entry, looked up): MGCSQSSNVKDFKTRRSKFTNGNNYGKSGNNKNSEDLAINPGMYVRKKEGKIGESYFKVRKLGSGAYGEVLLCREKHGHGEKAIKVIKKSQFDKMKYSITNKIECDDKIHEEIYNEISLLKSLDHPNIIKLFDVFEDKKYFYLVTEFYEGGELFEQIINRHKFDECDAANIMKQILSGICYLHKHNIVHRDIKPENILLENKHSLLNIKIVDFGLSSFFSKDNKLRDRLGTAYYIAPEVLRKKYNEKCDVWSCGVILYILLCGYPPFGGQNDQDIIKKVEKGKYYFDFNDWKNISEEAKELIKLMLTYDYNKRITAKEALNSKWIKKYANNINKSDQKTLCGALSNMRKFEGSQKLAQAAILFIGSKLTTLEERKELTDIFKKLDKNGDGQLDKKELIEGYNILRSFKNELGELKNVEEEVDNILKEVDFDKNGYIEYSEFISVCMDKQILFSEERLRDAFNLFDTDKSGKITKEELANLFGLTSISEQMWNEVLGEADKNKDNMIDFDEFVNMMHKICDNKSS
L-lactate dehydrogenase (Plasmodium falciparum (isolate CDC / Honduras)), sequence (Q27743 whole entry, looked up): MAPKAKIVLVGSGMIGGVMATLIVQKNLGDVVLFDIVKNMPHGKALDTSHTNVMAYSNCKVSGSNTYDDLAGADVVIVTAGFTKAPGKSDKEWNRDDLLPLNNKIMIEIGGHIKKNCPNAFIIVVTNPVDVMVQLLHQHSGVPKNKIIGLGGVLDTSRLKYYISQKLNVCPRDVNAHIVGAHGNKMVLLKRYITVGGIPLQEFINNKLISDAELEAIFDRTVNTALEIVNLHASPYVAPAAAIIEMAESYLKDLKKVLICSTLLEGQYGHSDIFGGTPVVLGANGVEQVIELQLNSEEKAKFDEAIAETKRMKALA
Protein kinase 7 (PK7), Plasmodium falciparum 3D7 (PF3D7_0213400), sequence (Q7YTF7 1-343): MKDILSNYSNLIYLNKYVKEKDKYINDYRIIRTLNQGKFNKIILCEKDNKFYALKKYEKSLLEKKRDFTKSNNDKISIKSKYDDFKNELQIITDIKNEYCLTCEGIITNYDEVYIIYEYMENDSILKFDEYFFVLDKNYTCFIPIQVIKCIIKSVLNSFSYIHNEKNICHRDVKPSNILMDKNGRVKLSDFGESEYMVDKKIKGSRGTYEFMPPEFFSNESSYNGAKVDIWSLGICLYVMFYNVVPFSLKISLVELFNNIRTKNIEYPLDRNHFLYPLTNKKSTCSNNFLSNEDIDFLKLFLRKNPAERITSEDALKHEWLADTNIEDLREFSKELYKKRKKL
Plasmodium falciparum protein kinase 6 (PK6, PF3D7_1337100), sequence (Q8IDW1 1-305): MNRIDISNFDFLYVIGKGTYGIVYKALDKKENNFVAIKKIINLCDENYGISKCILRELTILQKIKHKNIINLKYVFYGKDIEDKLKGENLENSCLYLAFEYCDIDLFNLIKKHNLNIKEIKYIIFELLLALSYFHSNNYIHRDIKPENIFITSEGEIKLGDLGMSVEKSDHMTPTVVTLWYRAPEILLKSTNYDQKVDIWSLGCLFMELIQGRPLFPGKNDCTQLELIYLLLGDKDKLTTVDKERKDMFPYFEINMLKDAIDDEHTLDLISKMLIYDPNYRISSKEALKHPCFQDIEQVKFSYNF

| Structure (SMILES) | growth inhibition [1] | inhibition [2] | inhibition [3] | growth inhibition [4] | outcome [5] | outcome [6] | outcome [7] | outcome [8] |
| --- | --- | --- | --- | --- | --- | --- | --- | --- |
| COc1ccc2nccc([C@@H](O)CN3CCC(NCc4cc5cccnc5[nH]4)CC3)c2n1 | 0% | 7% | -2% | 90% (active) | inactive | inactive | inactive | inactive |
| CN1CCN(c2ccnc3ccc(NC(=O)Cc4ccc(Br)c5ccccc45)cc23)CC1 | 99% (active) | 8% | -3% | 96% (active) | inactive | inactive | inactive | inactive |
| c1cncc(NCc2ccc(-c3cc4ccncc4cc3OC3CCNCC3)s2)c1 | 19% | 4% | 2% | 100% (active) | inactive | inactive | inactive | inactive |
| COc1ccc(CCNC(=O)c2ccc(-n3cc(NC(=O)c4cccnc4)cn3)cc2)cc1OC | 89% (active) | 17% | 3% | 90% (active) | inactive | inactive | inactive | inactive |
| CCOc1ccc(-c2nonc2NC(=O)c2cccs2)cc1OCC | 100% (active) | 6% | 4% | 101% (active) | inactive | inactive | inactive | inactive |
| Cc1cccc(NC(c2cccs2)c2c(NC(=O)c3ccccc3)sc(C)c2C)n1 (stereo not drawn) | 80% (active) | -8% | 1% | 88% (active) | inactive | inactive | inactive | inactive |
| CCc1cn2c3c(cc(C(=O)N[C@@H](Cc4ccccc4)[C@H](O)CNCCOC)cc13)N(C)S(=O)(=O)CC2 | 56% (active) | 7% | -9% | 98% (active) | inactive | inactive | inactive | inactive |
| Cc1cc(CNCCCCCCCNCc2ccc(-c3ccccc3)cc2)ccc1O | 6% | 49% | -2% | 97% (active) | inactive | inactive | inactive | inactive |
| NS(=O)(=O)c1cccc(-c2ccc3nccc(-c4cccc(S(N)(=O)=O)c4)c3c2)c1 | 99% (active) | 40% | 4% | 98% (active) | inactive | inactive | inactive | inactive |
| c1cc(CNCCN2CCNCC2)cc(-c2cccc(-c3nc4ccccc4[nH]3)c2)c1 | 1% | 11% | -3% | 89% (active) | inactive | inactive | inactive | inactive |
| COC(=O)c1ccc(-c2ccc(C(=O)NCC3CCN(c4nc(N)c5cc(OC)c(OC)cc5n4)CC3)cc2)cc1 | 100% (active) | 53% (active) | -4% | 98% (active) | inactive | inactive | inactive | inactive |
| O=C(/C=C/c1ccc(Cl)c(Cl)c1)NCCCCCN1CCC(NC(=S)Nc2ccc(Cl)c(Cl)c2)CC1 | 65% (active) | 29% | 2% | 99% (active) | inactive | inactive | inactive | inactive |
| CCCCCc1cc(OC(C)=O)c2c(c1)OC(C)(C)C=C2C1=CCN(Cc2ccccc2)CC1 | 88% (active) | 14% | -3% | 97% (active) | inactive | inactive | inactive | inactive |
| O=C(CCc1cnc[nH]1)Nc1ccc(-c2ccc(-c3nc4ccc(F)cc4[nH]3)cc2)cc1 | 58% (active) | 26% | -1% | 99% (active) | inactive | inactive | inactive | inactive |
| COc1c(Br)cc(Br)cc1-c1ccc(CN2CC3CCC2CC3)[nH]1 | 100% (active) | 91% (active) | -3% | 98% (active) | inactive | inactive | inactive | inactive |
| N#Cc1ccc2c(c1)CN(CCC1CCC(NC(=O)c3cc4ccccc4cc3N)CC1)CC2 (stereo not drawn) | 52% (active) | 5% | -8% | 80% (active) | inactive | inactive | inactive | inactive |
| Cc1cc(NC2CCN(CC3CCCCC3)CC2)nc(Nc2ccccc2Cl)n1 | 31% | 28% | 4% | 100% (active) | inactive | inactive | inactive | inactive |
| CC(O)C1CCCCN1C(=O)c1cccc(-c2ccc(-c3nc4ccc(F)cc4[nH]3)cc2)c1 (stereo not drawn) | 99% (active) | 46% | -6% | 101% (active) | inactive | inactive | inactive | inactive |
| CN1CCN(CCNc2c3ccccc3nc3ccc4ccccc4c23)CC1 | 99% (active) | 22% | -6% | 99% (active) | inactive | inactive | inactive | inactive |
| O=C(Nc1cccc(CN2CCN(C(=O)c3cccs3)CC2)c1)c1cccs1 | 91% (active) | -2% | 3% | 95% (active) | inactive | inactive | inactive | inactive |
| C=C[C@]1(C)C[C@@H](OC(=O)NC(=O)CCCS(=O)(=O)c2nnc(C)s2)[C@]2(C)[C@H](C)CC[C@]3(CCC(=O)[C@H]32)[C@@H](C)[C@@H]1O | 97% (active) | -9% | -7% | 94% (active) | inactive | inactive | inactive | inactive |

| Structure (SMILES) | growth inhibition [1] | inhibition [2] | inhibition [3] | growth inhibition [4] | outcome [5] | outcome [6] | outcome [7] | outcome [8] |
| --- | --- | --- | --- | --- | --- | --- | --- | --- |
| Cc1cc(Cc2ccc(S(=O)(=O)c3cc4c(cc3O)CCN(C)CC4)cc2)ccc1Cl | 12% | 7% | 0% | 96% (active) | inactive | inactive | inactive | inactive |
| O=C(NCCN1CCCCC1)c1ccc(CNC(=O)c2ccc(O)c(-c3ccc(Cl)c(Cl)c3)c2)cc1 | 68% (active) | 3% | -8% | 93% (active) | inactive | inactive | inactive | inactive |
| O=C(/C=C/c1ccc(Cl)c(Cl)c1)NCCCCCN1CCC(c2c[nH]c3cc(O)ccc23)CC1 | 2% | 32% | 3% | 101% (active) | inactive | inactive | inactive | inactive |
| CCNc1cc(C(=O)N[C@@H](Cc2ccoc2)[C@H](O)CNC(C)CCCC(C)C)cc(N2CCCCS2(=O)=O)c1 (stereo partly drawn) | 68% (active) | -2% | 0% | 99% (active) | inactive | inactive | inactive | inactive |
| COc1cccc(Nc2nc(N)c3ccccc3n2)c1 | 47% | 18% | -2% | 88% (active) | inactive | inactive | inactive | inactive |
| CC(Oc1c(C2CCN(CCCCNC(=O)c3ccc(-c4ccc(Cl)cc4)cc3)CC2)ccc2c1CCCC2)C(N)=O (stereo not drawn) | 16% | 100% (active) | 3% | 99% (active) | inactive | inactive | inactive | inactive |
| COc1ccccc1N1CCN(C(C(=O)NCc2ccc3c(c2)OCO3)c2ccc3c(c2)OCCCO3)CC1 (stereo not drawn) | 13% | 15% | 5% | 88% (active) | inactive | inactive | inactive | inactive |
| Cc1nc2ccc(F)cc2n1C1CCN(C(=O)Cc2ccc(F)c(F)c2)CC1 | 99% (active) | 2% | 0% | 100% (active) | inactive | inactive | inactive | inactive |
| CC(=NNC(=S)NCCc1ccccc1)c1ccccn1 | 99% (active) | 73% (active) | 8% | 100% (active) | inactive | inactive | inactive | inactive |
| COc1cc(C(=O)N2COCC(CCCN3CCC(N4CCCC4)CC3)(c3ccc(Cl)c(Cl)c3)C2)cc(OC)c1OC (stereo not drawn) | 70% (active) | 5% | -1% | 95% (active) | inactive | inactive | inactive | inactive |
| Cc1cc(N(C)C)nc(Nc2ccc(NC(=O)c3cccc(F)c3)cc2)n1 | 62% (active) | -8% | 4% | 100% (active) | inactive | inactive | inactive | inactive |
| Cc1cc(Nc2ccccc2)nc(Nc2ccccc2)n1 | 74% (active) | 0% | -1% | 96% (active) | inactive | inactive | inactive | inactive |
| CCC(NCc1ccc(-c2cncc(C(=O)NCC(C)C)c2)cc1)c1ccccc1 (stereo not drawn) | 8% | 14% | 2% | 86% (active) | inactive | inactive | inactive | inactive |
| CS(=O)(=O)N1CC2(CCN(CCC(NC(=S)Nc3ccccc3)c3ccc(Cl)c(Cl)c3)CC2)c2ccccc21 (stereo not drawn) | 80% (active) | 24% | -1% | 98% (active) | inactive | inactive | inactive | inactive |
| CC(=O)Nc1ncc(C(=O)Nc2cccc(-c3cccc(-c4nc5ccccc5[nH]4)c3)c2)s1 | 38% | 16% | 0% | 92% (active) | inactive | inactive | inactive | inactive |
| COc1ccccc1CNC(=O)CCn1c(=O)[nH]c2ccsc2c1=O | 75% (active) | -5% | -7% | 85% (active) | inactive | inactive | inactive | inactive |
| CN(Cc1ccc(NC(=O)NC2CCN(C(=O)/C=C/c3ccc(Cl)c(Cl)c3)CC2)cc1)C1CCOCC1 | 14% | 9% | 5% | 96% (active) | inactive | inactive | inactive | inactive |
| CCCCCN1CCCC(NS(=O)(=O)c2cccc(C(=O)Nc3cccc(C(F)(F)F)c3)c2)C1 (stereo not drawn) | 5% | 22% | -2% | 86% (active) | inactive | inactive | inactive | inactive |
| Cc1nnc2c(NC(=O)NC3CCCC3)cc3cc(-c4ccc(CN(C)C)cc4)ccc3n12 | 37% | 100% (active) | -2% | 100% (active) | inactive | inactive | inactive | inactive |
| Fc1ccc(Nc2ccnc3cc(-c4ccc(CN5CCOCC5)o4)ccc23)c(Cl)c1 | 100% (active) | 42% | 5% | 101% (active) | inactive | inactive | inactive | inactive |
